Test [1] in a line: A CellTox Green Cytotoxicity Assay to monitor cytotoxicity in HepG2 cells - 24 hour (AID 1224878). Further: nearly all actives have a fitted effect of over 45% in size. The method, boiled down:
(§1)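 Real-time cytotoxicity: fluorescence of a cell-impermeant cyanine dye binding DNA of dead HepG2 cells, measured repeatedly (0–40 h) during compound exposure at 37 C. Cells seeded 600/well with reagent, dosed after 5 h.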

Test [2] in a line: A CellTox Green Cytotoxicity Assay to monitor cytotoxicity in HepG2 cells - 40 hour (AID 1224879). Further: nearly all actives have a fitted effect of over 40% in size. In short, it runs like this: as §1
A short description of test [3]: qHTS RealTime-Glo MT Cell Viability Assay in HEK293 cells - 0 hour (AID 1224880). Further: top concentration of the series differs between compounds; nearly all actives have a fitted effect of over 45% in size. The method, boiled down:
(§2)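 Luminescence, which tracks viable cell number through reduction of the prosubstrate to a NanoLuc substrate, was read over continuous 37 C culture. Cells (600/well) were premixed with reagent and rested 5 h before 23 nL of compound in DMSO was pinned.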
Background: Quantitative high-throughput screening tests each substance at several concentrations.

Test [4] can be described thus: A CellTox Green Cytotoxicity Assay to monitor cytotoxicity in HEK293 cells - 32 hour (AID 1224881). Further: nearly all actives have a fitted effect of over 40% in size. The method, boiled down: (§3)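 Fluorescence from a DNA-binding dye excluded by viable cells was measured repeatedly in the same HEK293 wells (600 cells/well) during continuous compound exposure at 37 C. Each assay gives one read point: 0, 8, 16, 24, 32 or 40 h.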
Test [5] can be described thus: A CellTox Green Cytotoxicity Assay to monitor cytotoxicity in HepG2 cells - 0 hour (AID 1224882). Further: nearly all actives have a fitted effect of over 35% in size. In short, it runs like this:
as §1

Test [6] is described as follows: A CellTox Green Cytotoxicity Assay to monitor cytotoxicity in HepG2 cells - 32 hour (AID 1224883). Further: nearly all actives have a fitted effect of over 50% in size. The method, boiled down: as §1
Test [7] in a line: A CellTox Green Cytotoxicity Assay to monitor cytotoxicity in HEK293 cells - 8 hour (AID 1224884). Further: nearly all actives have a fitted effect of over 35% in size. The method, boiled down:
as §3

Test [8] is described as follows: qHTS RealTime-Glo MT Cell Viability Assay in HepG2 cells - 16 hour (AID 1224885). Further: nearly all actives have a fitted effect of over 50% in size. The method, boiled down: (§4)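 Viability was tracked continuously by NanoLuc luminescence from prosubstrate reduced by living HepG2 cells, at successive time points over 40 h of compound exposure. Cells with reagent were preincubated 5 h at 37 °C before compound addition.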
Test [9] can be described thus: qHTS RealTime-Glo MT Cell Viability Assay in HEK293 cells - 24 hour (AID 1224886). Further: top concentration of the series differs between compounds; nearly all actives have a fitted effect of over 50% in size. In short, it runs like this:
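Viability tracked continuously by luminescence as live cells reduce a prosubstrate for NanoLuc; HEK293 cells preincubated 5 h, compound-treated at 37 C, and read at 0, 8, 16, 24, 32 and 40 h.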

Test [10] can be described thus: qHTS RealTime-Glo MT Cell Viability Assay in HEK293 cells - 8 hour (AID 1224887). Further: top concentration of the series differs between compounds; nearly all actives have a fitted effect of over 50% in size. In short, it runs like this: as §2
Test [11] is described as follows: A CellTox Green Cytotoxicity Assay to monitor cytotoxicity in HEK293 cells - 16 hour (AID 1224888). Further: nearly all actives have a fitted effect of over 35% in size. The method, boiled down:
as §3

A short description of test [12]: qHTS RealTime-Glo MT Cell Viability Assay in HepG2 cells - 0 hour (AID 1224889). Further: nearly all actives have a fitted effect of over 50% in size. In short, it runs like this:
as §4

Test [13] can be described thus: A CellTox Green Cytotoxicity Assay to monitor cytotoxicity in HepG2 cells - 8 hour (AID 1224890). Further: nearly all actives have a fitted effect of over 45% in size. The method, boiled down: as §1
The nature of test [14]: qHTS assay to identify small molecule antagonists of the estrogen receptor alpha (ER-alpha) signaling pathway using the BG1 cell line in the presence of 0.1 nM 17-beta-estradiol - cell viability counter screen (AID 1259241). Further: nearly all actives have a fitted effect of over 40% in size. In short, it runs like this:
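In this screen, hormone-deprived VM7Luc4E2 cells were seeded at 4,000 per well, dosed with compound and 0.1 nM estradiol final, and incubated 22 hr at 37C and 5% CO2; fluorogenic live-cell protease signal reported viability.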

Test [15] is described as follows: qHTS assay to identify small molecule antagonists of the androgen receptor (AR) signaling pathway using the MDA cell line in the presence of 0.5 nM R1881 - cell viability counter screen (AID 1259242). Further: nearly all actives have a fitted effect of over 45% in size. In short, it runs like this: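 Live-cell protease activity was measured by CellTiter-Fluor fluorescence after 30 min. Before that, MDA-kb2 MMTV-luciferase cells had 16 hr at 37C without CO2, exposed to test compounds and 0.5 nM R1881 final.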

Test [16] concerns the target Androgen receptor (Homo sapiens) (UniProt P10275). The test can be described thus: qHTS assay to identify small molecule antagonists of the androgen receptor (AR) signaling pathway using the MDA cell line in the presence of 0.5 nM R1881 (AID 1259243). Further: nearly all actives have a fitted effect of over 50% in size. Further: potency means the concentration at half of the fitted maximal effect. The method, boiled down: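 Luminescent reporter readout (ONE-Glo, 30 min, room temperature) after 16 hr co-treatment of MDA-kb2 cells with test compounds and 0.5 nM R1881 final, at 37C without CO2. The MMTV-driven luciferase responds to both AR and GR.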

Test [17] is described as follows: qHTS assay to identify small molecule HDAC inhibitors (AID 1259364). The method, boiled down: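 Luminescence read after 30 min room-temperature HDAC-Glo incubation measures cellular class I/II HDAC activity. Compounds were applied for 2 hr at 37 C to HCT-116 wild-type cells seeded the day before.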
Test [18] is described as follows: qHTS assay to identify small molecule HDAC inhibitors - cell viability counter screen (AID 1259365). The method, boiled down:
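Measured quantity is CellTiter-Glo luminescence from wild-type HCT-116 cells after compound incubation of 2hr at 37C, 5% CO2; reagent developed 30min at room temperature.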

In test [19] the target is Estrogen receptor (Homo sapiens) (UniProt P03372). The test can be described thus: qHTS assay to identify small molecule antagonists of the estrogen receptor alpha (ER-alpha) signaling pathway using the BG1 cell line in the presence of 0.1 nM 17-beta-estradiol (AID 1259244). Further: nearly all actives have a fitted effect of over 50% in size. In short, it runs like this: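 Luciferase luminescence (ONE-Glo, 30 min at room temperature) was read after 22 hr at 37C exposure to compounds plus 17beta-estradiol at 0.1 nM final. Cells were VM7Luc4E2 with endogenous ER-alpha and an ERE-driven luciferase, pre-cultured 5 days in hormone-depleted medium.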

The nature of test [20]: qHTS assay to identify small molecule phospholipidosis (PLD) inducers (AID 1259344; active means well fitted curve in the direction sought with a large enough effect; an effect the other way counts as inactive or inconclusive). In short, it runs like this:
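Read-out is LipidTOX Red fluorescence (ex 595/em 615) imaged in HepG2 cells after 24 h compound exposure at 37 C, with Hoechst nuclear counterstain (ex 352/em 461) allowing per-cell normalisation.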

Records with an inconclusive call do not appear. Active and inactive are the calls of the source. Unless noted, the call rests on the fitted dose curve; in most records, active means well fitted curve in the direction sought with a large enough effect in the repeat runs; inconclusive means weak or mixed curves; inactive means no such curve, though single readings can be large; an effect the other way counts as inactive or inconclusive.

Sequence of Androgen receptor (Homo sapiens) (P10275 whole entry, looked up): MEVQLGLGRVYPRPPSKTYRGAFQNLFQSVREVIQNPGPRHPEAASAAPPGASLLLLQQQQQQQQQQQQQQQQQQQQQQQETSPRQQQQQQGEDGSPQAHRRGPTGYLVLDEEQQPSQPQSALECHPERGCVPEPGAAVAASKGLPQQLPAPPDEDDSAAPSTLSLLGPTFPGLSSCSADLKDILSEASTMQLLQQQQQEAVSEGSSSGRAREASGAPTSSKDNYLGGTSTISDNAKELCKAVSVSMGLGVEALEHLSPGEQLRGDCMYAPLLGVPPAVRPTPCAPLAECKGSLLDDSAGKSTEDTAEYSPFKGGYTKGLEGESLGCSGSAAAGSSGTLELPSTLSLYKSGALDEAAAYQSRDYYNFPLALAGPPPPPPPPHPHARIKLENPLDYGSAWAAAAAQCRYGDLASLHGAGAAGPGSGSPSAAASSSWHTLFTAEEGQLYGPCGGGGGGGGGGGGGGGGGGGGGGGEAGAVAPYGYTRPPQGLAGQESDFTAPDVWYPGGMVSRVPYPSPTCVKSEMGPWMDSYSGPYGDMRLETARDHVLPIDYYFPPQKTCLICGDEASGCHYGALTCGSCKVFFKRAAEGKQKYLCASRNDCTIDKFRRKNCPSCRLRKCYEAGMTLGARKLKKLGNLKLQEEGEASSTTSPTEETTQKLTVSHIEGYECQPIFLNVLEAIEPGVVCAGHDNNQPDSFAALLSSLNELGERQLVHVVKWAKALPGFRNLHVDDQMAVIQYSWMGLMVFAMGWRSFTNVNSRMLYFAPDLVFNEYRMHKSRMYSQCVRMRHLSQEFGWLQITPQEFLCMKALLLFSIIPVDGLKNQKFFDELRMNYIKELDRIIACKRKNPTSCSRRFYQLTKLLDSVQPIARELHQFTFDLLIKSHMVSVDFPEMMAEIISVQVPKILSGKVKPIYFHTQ
Sequence of Estrogen receptor (Homo sapiens) (P03372 whole entry, looked up): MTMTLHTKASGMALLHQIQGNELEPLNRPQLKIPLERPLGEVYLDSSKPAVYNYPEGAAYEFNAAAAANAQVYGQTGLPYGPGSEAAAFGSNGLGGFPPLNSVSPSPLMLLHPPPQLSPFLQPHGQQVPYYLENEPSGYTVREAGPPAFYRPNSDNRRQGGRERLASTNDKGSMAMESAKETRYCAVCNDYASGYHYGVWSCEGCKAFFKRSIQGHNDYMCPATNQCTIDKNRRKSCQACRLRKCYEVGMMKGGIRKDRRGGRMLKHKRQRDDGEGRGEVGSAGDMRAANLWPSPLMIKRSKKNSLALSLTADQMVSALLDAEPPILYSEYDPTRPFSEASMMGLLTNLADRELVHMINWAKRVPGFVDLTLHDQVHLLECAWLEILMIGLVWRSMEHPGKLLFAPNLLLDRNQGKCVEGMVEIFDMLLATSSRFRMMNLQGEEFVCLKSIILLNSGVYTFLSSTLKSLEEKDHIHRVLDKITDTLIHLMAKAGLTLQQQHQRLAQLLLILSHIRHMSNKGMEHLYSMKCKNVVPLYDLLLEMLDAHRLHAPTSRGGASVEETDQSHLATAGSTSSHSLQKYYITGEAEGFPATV

For `CC(=O)c1ccc(O)c(C(N)=O)c1`, the Potency result in test [1], in test [2], in test [3], in [4], in test [5] and in [6] was “inactive” throughout. Also, the Potency result in test [7], in test [11], in test [12], in test [13], in test [16] and in test [17] was “inactive” each time. The compound was called inactive in [8], in test [9], in test [10], in [14], in [15] and in [18].

In the case of `CC(C)C(=O)Nc1cccc(C2CN3CCSC3=N2)c1` (centres undefined), the Potency entry in test [1], in [2], in test [3], in [4], in [5] and in test [6] was “inactive” each time. For the same compound, the Potency result in test [7], in [11], in test [12], in test [13], in test [16] and in test [17] was “inactive” in each case. Further, the compound was called inactive in test [8], in [9], in test [10], in test [14], in test [15] and in test [19]. The compound was classed as inactive in test [18].

`CSC(=O)c1cccc2nnsc12`: the Potency result in [1], in [2], in test [3], in test [4], in [5] and in test [6] was “inactive” throughout. The Potency entry in [7], in test [11], in [12], in [13] and in test [17] was “inactive” each time. The compound was called inactive in [8], in [9], in test [10], in test [14], in test [15] and in test [19]. Besides, the compound was classed as inactive in [18]. Moreover, in test [16], the Potency was 15.4 µM (active).

Take `CC12CCCC=C1C(=O)OC2=O` (centres undefined): the Potency entry in test [1], in test [2], in test [3], in test [4], in test [5] and in test [6] was “inactive” in each case. Besides, the Potency entry in test [7], in test [11], in [12], in test [13], in [16] and in test [17] was “inactive” each time. Also, the compound was classed as inactive in test [8], in test [9], in test [10], in test [14], in [15] and in test [18].

In the case of `O=CN1CCCCC1`, the Potency entry in test [1], in test [2], in [3], in test [4], in test [5] and in test [6] was “inactive” in each case. Moreover, the Potency entry in [7], in test [11], in [12], in test [13] and in test [17] was “inactive” in each case. Also, the compound was called inactive in [8], in [9], in test [10], in [14], in test [15] and in test [19]. In addition, in test [18], the outcome was inactive.

As to `CN(C)c1cc(NC(=O)CNC(C)(C)C)c(O)c2c1C[C@H]1C[C@H]3[C@H](N(C)C)C(=O)C(C(N)=O)=C(O)[C@@]3(O)C(=O)C1=C2O`, the Potency result in test [1], in test [2], in test [3], in test [4], in [5] and in [6] was “inactive” in each case. Further, the Potency entry in [7], in test [11], in [12], in [13], in [16] and in test [20] was “inactive” in each case. Moreover, in test [17], the Potency entry was “inactive”. In addition, the result in [8], in [9], in test [10], in test [14] and in test [15] was inactive.

For `C=CC(=O)OCC[N+](C)(C)C`, the Potency result in test [1], in test [2], in test [3], in test [4], in [5] and in [6] was “inactive” each time. The Potency result in test [7], in [11], in [12] and in [13] was “inactive” in each case. The call in test [8], in test [9], in [10], in test [14], in [15] and in test [19] was inactive.

With `CC(CN1CC(=O)NC(=O)C1)N1CC(=O)NC(=O)C1` (centres undefined), the Potency entry in [1], in [2], in test [3], in [4], in test [5] and in test [6] was “inactive” throughout. Further, the Potency result in [7], in test [11], in test [12], in test [13], in test [16] and in [17] was “inactive” throughout. The outcome in test [8], in test [9], in [10], in test [14], in test [15] and in test [19] was inactive.
